Test results as given in PubChem BioAssay AID1159580 (chemical genetic matrix, 2015).
Among all 5,500 compounds or so, about 2,000 (36%) were called active. Not shown: some 18% with an inconclusive outcome. This is one part of the list. Unmarked numbers belong to inactive results. No stated cut-off is given here; in the data, active means normalized growth mostly below about 0.91 (no sharp cut-off); inconclusive means no clear call, values can overlap the other calls; inactive means mostly above about 0.92.

Test: chemical genetic growth profiling, strain panel (AID 1159580);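 further: tested at 20 µM; growth read once vehicle control cultures reached saturation at 30 °C; 1 = growth at the plate median or of vehicle wells; lower values mean less growth of the strain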
Details: growth OD
[1] = S. cerevisiae deletion strains, locus YDL101C, strain DUN1, hits give low values
[2] = S. cerevisiae deletion strains, locus YHR030C, strain SLT2, hits give low values
[3] = S. cerevisiae deletion strains, locus YAL013W, strain DEP1, hits give low values
[4] = S. cerevisiae deletion strains, locus YBR229C, strain ROT2, hits give low values
[5] = S. cerevisiae deletion strains, locus YCL061C, strain MRC1, hits give low values
[6] = S. cerevisiae deletion strains, locus YDR150W, strain NUM1, hits give low values
[7] = S. cerevisiae deletion strains, locus YEL061C, strain CIN8, hits give low values
[8] = S. cerevisiae deletion strains, locus YGR078C, strain PAC10, hits give low values
[9] = S. cerevisiae deletion strains, locus YHR087W, strain rtc3, hits give low values
[10] = S. cerevisiae deletion strains, locus YJR043C, strain POL32, hits give low values
[11] = S. cerevisiae deletion strains, locus YKL190W, strain CNB1, hits give low values
[12] = S. cerevisiae deletion strains, locus YLR039C, strain RIC1, hits give low values
[13] = S. cerevisiae deletion strains, locus YLR058C, strain SHM2 (second series), hits give low values
[14] = S. cerevisiae deletion strains, locus YLR085C, strain ARP6, hits give low values
[15] = S. cerevisiae deletion strains, locus YLR262C, strain YPT6, hits give low values
[16] = S. cerevisiae deletion strains, locus YML094W, strain GIM5, hits give low values
[17] = S. cerevisiae deletion strains, locus YMR219W, strain ESC1, hits give low values
[18] = S. cerevisiae deletion strains, locus YMR263W, strain SAP30, hits give low values
[19] = S. cerevisiae deletion strains, locus YNL128W, strain TEP1, hits give low values
[20] = S. cerevisiae deletion strains, locus YNL298W, strain CLA4 (second series), hits give low values
[21] = S. cerevisiae deletion strains, locus YNL322C, strain KRE1, hits give low values
[22] = S. cerevisiae deletion strains, locus YNR030W, strain Alg12, hits give low values
[23] = S. cerevisiae deletion strains, locus YPL055C, strain LGE1, hits give low values
[24] = S. cerevisiae deletion strains, locus YPL241C, strain CIN2, hits give low values
[25] = S. cerevisiae deletion strains, locus YPR135W, strain CTF4, hits give low values

Structure (SMILES): O=S(=O)(Nc1csc(C(F)(F)F)c1-c1ccccc1)c1cc(Br)c(Br)s1
- normalized growth (S. cerevisiae deletion strains, locus YAR019C, strain CDC15, hits give low values): 0.957
- normalized growth (S. cerevisiae deletion strains, locus YBL105C, strain PKC1, hits give low values): 0.952
- normalized growth (S. cerevisiae deletion strains, locus YBR135W, strain CKS1, hits give low values): 0.96
- normalized growth (S. cerevisiae deletion strains, locus YBR136W, strain MEC1, hits give low values): 0.93
- normalized growth (S. cerevisiae deletion strains, locus YBR160W, strain CDC28, hits give low values): 0.961
- normalized growth (S. cerevisiae deletion strains, locus YDL017W, strain CDC7, hits give low values): 0.955
- normalized growth (S. cerevisiae deletion strains, locus YDL028C, strain MPS1, hits give low values): 0.935
- normalized growth [1]: 0.968
- normalized growth (S. cerevisiae deletion strains, locus YDL108W, strain KIN28, hits give low values): 0.939
- normalized growth (S. cerevisiae deletion strains, locus YDL132W, strain cdc53, hits give low values): 0.971
- normalized growth (S. cerevisiae deletion strains, locus YDL214C, strain PRR2, hits give low values): 0.927
- normalized growth (S. cerevisiae deletion strains, locus YDR052C, strain DBF4, hits give low values): 0.961
- normalized growth (S. cerevisiae deletion strains, locus YDR054C, strain cdc34, hits give low values): 0.96
- normalized growth (S. cerevisiae deletion strains, locus YDR226W, strain ADK1, hits give low values): 0.953
- normalized growth (S. cerevisiae deletion strains, locus YDR477W, strain SNF1, hits give low values): 0.91
- normalized growth (S. cerevisiae deletion strains, locus YER123W, strain YCK3, hits give low values): 0.899
- normalized growth (S. cerevisiae deletion strains, locus YER133W, strain GLC7, hits give low values): 0.959
- normalized growth (S. cerevisiae deletion strains, locus YFL009W, strain cdc4, hits give low values): 0.968
- normalized growth (S. cerevisiae deletion strains, locus YFL029C, strain CAK1, hits give low values): 0.949
- normalized growth (S. cerevisiae deletion strains, locus YFR003C, strain YPI1, hits give low values): 0.961
- normalized growth (S. cerevisiae deletion strains, locus YFR019W, strain FAB1, hits give low values): 0.852
- normalized growth (S. cerevisiae deletion strains, locus YFR028C, strain CDC14, hits give low values): 0.974
- normalized growth (S. cerevisiae deletion strains, locus YGR040W, strain KSS1, hits give low values): 0.912
- normalized growth (S. cerevisiae deletion strains, locus YGR052W, strain FMP48, hits give low values): 0.873
- normalized growth (S. cerevisiae deletion strains, locus YGR092W, strain DBF2, hits give low values): 0.804
- normalized growth [2]: 0.305 (active)
- normalized growth (S. cerevisiae deletion strains, locus YHR079C, strain IRE1, hits give low values): 0.814
- normalized growth (S. cerevisiae deletion strains, locus YHR082C, strain KSP1, hits give low values): 0.654
- normalized growth (S. cerevisiae deletion strains, locus YHR205W, strain SCH9, hits give low values): 0.887
- normalized growth (S. cerevisiae deletion strains, locus YIL147C, strain SLN1, hits give low values): 0.951
- normalized growth (S. cerevisiae deletion strains, locus YJL095W, strain BCK1, hits give low values): 0.911
- normalized growth (S. cerevisiae deletion strains, locus YJL128C, strain PBS2, hits give low values): 0.956
- normalized growth (S. cerevisiae deletion strains, locus YJL157C, strain FAR1, hits give low values): 0.948
- normalized growth (S. cerevisiae deletion strains, locus YJR016C, strain ILV3, hits give low values): 0.962
- normalized growth (S. cerevisiae deletion strains, locus YJR066W, strain TOR1 (second series), hits give low values): 0.962
- normalized growth (S. cerevisiae deletion strains, locus YJR066W, strain TOR1, hits give low values): 0.861
- normalized growth (S. cerevisiae deletion strains, locus YKL048C, strain ELM1, hits give low values): 0.894
- normalized growth (S. cerevisiae deletion strains, locus YKL067W, strain YNK1, hits give low values): 0.943
- normalized growth (S. cerevisiae deletion strains, locus YKL101W, strain HSL1, hits give low values): 0.79
- normalized growth (S. cerevisiae deletion strains, locus YKL193C, strain SDS22, hits give low values): 0.964
- normalized growth (S. cerevisiae deletion strains, locus YKL203C, strain TOR2, hits give low values): 0.964
- normalized growth (S. cerevisiae deletion strains, locus YLR113W, strain HOG1, hits give low values): 0.8 (active)
- normalized growth (S. cerevisiae deletion strains, locus YLR133W, strain CKI1, hits give low values): 0.871
- normalized growth (S. cerevisiae deletion strains, locus YLR403W, strain SFP1, hits give low values): 0.906
- normalized growth (S. cerevisiae deletion strains, locus YML070W, strain DAK1, hits give low values): 0.897
- normalized growth (S. cerevisiae deletion strains, locus YMR001C, strain CDC5, hits give low values): 0.957
- normalized growth (S. cerevisiae deletion strains, locus YMR205C, strain PFK2 (second series), hits give low values): 0.907
- normalized growth (S. cerevisiae deletion strains, locus YMR277W, strain FCP1, hits give low values): 0.968
- normalized growth (S. cerevisiae deletion strains, locus YNL006W, strain LST8, hits give low values): 0.973
- normalized growth (S. cerevisiae deletion strains, locus YNL020C, strain ARK1, hits give low values): 0.837
- normalized growth (S. cerevisiae deletion strains, locus YNL161W, strain CBK1, hits give low values): 0.957
- normalized growth (S. cerevisiae deletion strains, locus YNL183C, strain NPR1, hits give low values): 0.814
- normalized growth (S. cerevisiae deletion strains, locus YNL207W, strain RIO2, hits give low values): 0.959
- normalized growth (S. cerevisiae deletion strains, locus YNL222W, strain SSU72, hits give low values): 0.955
- normalized growth (S. cerevisiae deletion strains, locus YNL307C, strain MCK1 (second series), hits give low values): 0.81
- normalized growth (S. cerevisiae deletion strains, locus YOL078W, strain AVO1, hits give low values): 0.964
- normalized growth (S. cerevisiae deletion strains, locus YOL136C, strain PFK27, hits give low values): 0.878
- normalized growth (S. cerevisiae deletion strains, locus YOR061W, strain CKA2, hits give low values): 0.696
- normalized growth (S. cerevisiae deletion strains, locus YOR119C, strain RIO1, hits give low values): 0.948
- normalized growth (S. cerevisiae deletion strains, locus YOR231W, strain MKK1, hits give low values): 0.879
- normalized growth (S. cerevisiae deletion strains, locus YOR329C, strain SCD5, hits give low values): 0.954
- normalized growth (S. cerevisiae deletion strains, locus YPL031C, strain PHO85, hits give low values): 0.844
- normalized growth (S. cerevisiae deletion strains, locus YPL153C, strain RAD53, hits give low values): 0.88
- normalized growth (S. cerevisiae deletion strains, locus YPL204W, strain HRR25, hits give low values): 0.89
- normalized growth (S. cerevisiae deletion strains, locus YPL209C, strain IPL1, hits give low values): 0.96
- normalized growth (S. cerevisiae deletion strains, locus YPL256C, strain CLN2, hits give low values): 0.712 (active)
- normalized growth (S. cerevisiae deletion strains, locus YPR025C, strain CCL1, hits give low values): 0.958
- normalized growth (S. cerevisiae deletion strains, locus YPR106W, strain ISR1, hits give low values): 0.961
- normalized growth (S. cerevisiae deletion strains, locus YPR111W, strain DBF20, hits give low values): 0.943
- normalized growth (S. cerevisiae deletion strains, strain NNK1, hits give low values): 0.966
- normalized growth (S. cerevisiae deletion strains, strain TSCII, hits give low values): 0.963

Structure (SMILES): O=S(=O)(NCCc1ccncc1)c1cc(C(F)(F)F)cc(C(F)(F)F)c1
- normalized growth [3]: 1
- normalized growth [4]: 0.988
- normalized growth [5]: 0.963
- normalized growth [1]: 0.966
- normalized growth [6]: 0.913
- normalized growth [7]: 1
- normalized growth [8]: 0.987
- normalized growth [2]: 1.01
- normalized growth [9]: 1.07
- normalized growth (S. cerevisiae deletion strains, locus YJL187C, strain SWE1, hits give low values): 1.01
- normalized growth [10]: 0.964
- normalized growth (S. cerevisiae deletion strains, locus YJR075W, strain HOC1, hits give low values): 1.02
- normalized growth [11]: 1.01
- normalized growth [12]: 0.976
- normalized growth [13]: 1
- normalized growth [14]: 1.05
- normalized growth [15]: 1.03
- normalized growth [16]: 1.02
- normalized growth [17]: 0.993
- normalized growth [18]: 1.01
- normalized growth [19]: 0.989
- normalized growth (S. cerevisiae deletion strains, locus YNL153C, strain GIM3, hits give low values): 0.994
- normalized growth [20]: 0.986
- normalized growth [21]: 1
- normalized growth [22]: 1.03
- normalized growth (S. cerevisiae deletion strains, locus YOL006C, strain TOP1, hits give low values): 0.976
- normalized growth [23]: 1.02
- normalized growth [24]: 0.98
- normalized growth [25]: 0.942
- normalized growth (S. cerevisiae strains, strain wild type, hits give low values): 0.979

Structure (SMILES): CCOC(=O)C(=CNNS(=O)(=O)c1cc(C(F)(F)F)cc(C(F)(F)F)c1)C(=O)OCC
- normalized growth [3]: 1.01
- normalized growth [4]: 0.997
- normalized growth [5]: 0.979
- normalized growth [1]: 0.929
- normalized growth (S. cerevisiae deletion strains, locus YDL134C, strain PPH21, hits give low values): 1
- normalized growth [6]: 1
- normalized growth [7]: 1.01
- normalized growth [8]: 0.967
- normalized growth [2]: 1
- normalized growth [9]: 0.96
- normalized growth [10]: 0.973
- normalized growth [11]: 0.992
- normalized growth [12]: 0.931
- normalized growth [13]: 0.954
- normalized growth [14]: 1.03
- normalized growth [15]: 0.968
- normalized growth [16]: 0.988
- normalized growth [17]: 0.989
- normalized growth [18]: 1.04
- normalized growth [19]: 0.945
- normalized growth [20]: 1
- normalized growth [21]: 0.993
- normalized growth [22]: 1
- normalized growth [23]: 1.03
- normalized growth [24]: 1.02
- normalized growth [25]: 0.964
